The text below walks through data of the supplement of paper PMC9177965.

Test [1] relates to HT29 RNF43 G659fs (RNF43 659mut, CRISPR-edited). Put plainly: cell viability activity relative to DMSO (negative = inhibition); higher = more viable cells (less growth inhibition). The settings on record: 5 µM; 96 h. The method, then:
(§1)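 Broad Repurposing Library primary screen at a single dose of 5 uM. HT29 sg-Ctrl and HT29 RNF43 G659fs CRISPR-edited isogenic cells were seeded at 2500 cells/well in 384-well plates in duplicate and treated for 96 h. Viability was read by CellTiter-Glo and reported as % activity relative to DMSO, with MG132 as the positive control (negative = growth inhibition).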

For test [2], the system named is HT29 sg-Ctrl (RNF43 wildtype). The test is described as above. The conditions noted are these: 5 µM; 96 h. The method, then: as §1

Take `Cc1ccc(C(=O)Nc2cccc(C(F)(F)F)c2)cc1Nc1nc(-c2cccnc2)nc2c1cnn2C`: the cell viability activity is -36.8% in test [1] and -24.4% in test [2].
The corresponding values for `Cn1cc(CNCC2CCN(c3ncc(C(=O)NO)cn3)CC2)c2ccccc21` are -95.9% and -92.8%.
`CN(C)C(=O)c1cc2cnc(Nc3ccc(N4CCNCC4)cn3)nc2n1C1CCCC1`: the values for the cell viability activity in test [1] and in test [2] were -26% and -39.7%, respectively.
With `C=C[C@@](C)(/C=C/c1ccc(O)cc1)CCC=C(C)C`, the cell viability activity in test [1] was -39.5%; in test [2], -49.8%.
The corresponding values for `Cc1nc(Nc2n[nH]c3c2CN(C(=O)N[C@H](CN(C)C)c2ccccc2)C3(C)C)c2sccc2n1` are -73.8% and -79.1%.
With `CO[C@@H]1[C@H](N(C)C(=O)c2ccccc2)C[C@H]2O[C@]1(C)n1c3ccccc3c3c4c(c5c6ccccc6n2c5c31)C(=O)NC4`, the cell viability activity in test [1] is -53.8%; in test [2] it was -61.4%.
The corresponding values for `Nc1nc(=O)n([C@H]2C[C@H](O)[C@@H](CO)O2)cc1F` are -64.2% and -71%.
Turning to `C[C@]1(O)C[C@@H](c2nc(-c3ccc4ccc(-c5ccccc5)nc4c3)c3c(N)nccn32)C1`, the cell viability activity in test [1] is -32.5%; in test [2] it was -26.2%.
Regarding `O=C(/C=C/c1ccc2ccccc2n1)c1ccncc1`, the cell viability activity in test [1] was -68.9%; in test [2], -54%.
The corresponding values for `O=C(Nc1nc2ccc(NC(=O)C34CC5CC(CC(C5)C3)C4)cc2s1)c1ccccc1` are -37.7% and -29.4%.
Turning to `CN1CCN(Cc2ccc(Nc3ncc(Cl)c(Nc4ccccc4S(=O)(=O)N(C)C)n3)cc2)CC1`, the cell viability activity in test [1] was -94.8%; in test [2], -96.1%.
The corresponding values for `CNC(=O)c1c(F)cccc1Nc1nc(Nc2cc3c(cc2OC)CCN3C(=O)CN(C)C)nc2[nH]ccc12` are -31.8% and -35%.
Consider `CN1CCc2c(c3ccccc3n2Cc2ccccc2)C1`, for which the cell viability activity is -59.2% in test [1] and -56.9% in test [2].
